Assay outcomes from PubChem.
Only some compounds are listed: those with a hit (about 19% of all), similar ones and a draw of the others.
DT40 TDP1 CPT: qHTS for Inhibitors of human tyrosyl-DNA phosphodiesterase 1 (TDP1): qHTS in cells in presence of CPT; Potency, µM (highest dose often 46.2 µM), for inactives: at the top dose activity change, negative = growth inhibition, hits mostly inhibitors; AID 686979, 2013; 420,000 compounds, 12% hits; chicken DT40 Tdp1-/-;hTDP1 cells + 20 nM CPT, ATP luminescence, 48 h; also: nearly all actives have a fitted effect of over 55% in size
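Chicken DT40 Tdp1-/- cells stably complemented with human TDP1 were seeded at 400 cells/well in medium containing 20 nM camptothecin, exposed to pin-transferred compounds, and grown at 37 °C for at least 48 hr. Viability was read as ATP luminescence.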
HT1080 IDH1KD tx: qHTS for induction of synthetic lethality in tumor cells producing 2HG: qHTS for the HT-1080-IDH1KD cell line; HT-1080 IDH1 knockdown viability, ATP luminescence, 48 h; Potency, µM (doses to about 46.1 µM), for the others: at the top dose activity, negative = toxicity, usual class: cytotoxic; 360,000 compounds, 2% hits;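 also: 0% = DMSO wells and -100% = cell-free medium wells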
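Using the IDH1-knockdown HT-1080 line run in the same batch and compound series as the NT line, viability after 48 h at 37 °C was determined by CellTiter-Glo luminescence and expressed as % activity.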
HT1080NT lethal: qHTS for induction of synthetic lethality in tumor cells producing 2HG: qHTS for the HT-1080-NT fibrosarcoma cell line; HT-1080-NT fibrosarcoma viability, CellTiter-Glo ATP luminescence, 48 h; Potency, µM (highest dose often 46.1 µM), inactives show at the top dose activity, negative = less viability, hits mostly cytotoxic; 360,000 compounds, 1.6% hits; AID 686970, 2013;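 also: NT is the 2HG producing partner of a matched IDH1 knockdown line; 0% = DMSO-treated cells and -100% = media-only wells without cells; nearly all actives have a fitted effect of over 55% in size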
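HT-1080-NT fibrosarcoma cells (2HG-overproducing), 750 cells/well in RPMI with 5% FBS, dosed after 2 h and incubated 48 h at 37C. CellTiter-Glo luminescence normalized to DMSO and no-cell wells; concentration-response curves fitted and classed.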
DT40 TDP1 no CPT: qHTS for Inhibitors of human tyrosyl-DNA phosphodiesterase 1 (TDP1): qHTS in cells in absence of CPT | DT40 Tdp1-/- hTDP1 cells, no CPT, ATP luminescence, 48 h | Potency, µM (series often up to 46.2 µM), inactives show top-dose activity change, negative = growth inhibition, usual class: inhibitors | 420,000 compounds, 15% hits | AID 686978, 2013; also: nearly all actives have a fitted effect of over 55% in size
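Compound effects on proliferation are scored in DT40 Tdp1-/-;hTDP1 cells in the absence of CPT. ATP levels (CellTiter-Glo luminescence) are recorded after a ≥48 hr, 37 °C incubation.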
KB-3-1 cytotox: qHTS assay for MDR1-selective chemotherapeutics: Primary screen using the parental adenocarcinoma cell KB-3-1. KB-3-1 viability, CellTiter-Glo ATP luminescence, 72 h. Potency, µM (doses to about 46.1 µM), most hits filed as cytotoxic. 400,000 compounds, 1.4% hits. AID 1347075, 2019; also: nearly all actives have a fitted effect of over 60% in size
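Screening of KB-3-1 cells (DMEM, 10% FBS, phenol-red free) ran from lowest to highest compound concentration; after 72 h at 37 °C viability was read luminescently and curves fitted.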
KB-V1 MDR tox: qHTS assay for MDR1-selective chemotherapeutics: Primary screen using the drug-selected MDR subline cells KB-V1; KB-V1 MDR cells viability, CellTiter-Glo, 72 h; Potency, µM (doses to about 46.1 µM), hits mostly cytotoxic; 400,000 compounds, 3.4% hits; also: nearly all actives have a fitted effect of over 60% in size
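KB-V1, DMEM (no phenol red) + 10% FBS; cpd pin-transferred, titration series; 72 h, 37 degrees C; CellTiter-Glo, luminescence. Data normalized, curve-fit.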
The depositor's hits bear a star; i = inactive; ? = inconclusive; nt = no result shown; [ ] = dose if it differs, or a comment. Calls follow the shape of the dose curve; as a rule, active = well fitted curve in the direction sought with a large enough effect; inconclusive = small, poorly fitted or top-dose-only effect, or another doubt; inactive = no such curve, though single readings can be large; an effect the other way counts as inactive or inconclusive. Unless noted, % is scaled to controls: 0 for no effect and ±100 for the full control effect; potency is read from the fitted curve at half-maximal effect.

SMILES	DT40 TDP1 CPT	HT1080 IDH1KD tx	HT1080NT lethal	DT40 TDP1 no CPT	KB-3-1 cytotox	KB-V1 MDR tox
CC1(C)C2CCC(C2)C1(C)NC(=O)CNC1CCCCC1 (configuration not stated)	?	5%	-4%	10µM*	i	i
CCOc1ccccc1N1CCN(C(=O)c2ccccc2SCC(=O)N2CCCC2)CC1	?	13%	-2%	?	i	?
CCOC(=O)N/N=C/c1cc(C)n(-c2ccccc2)c1C	-22%	0%	-1%	?	i	i
CCc1cc2ccc(C)cc2nc1SCC(=O)N1CCN(C(=O)c2ccco2)CC1	?	-2%	-2%	18µM*	i	5.2µM*
COc1ccc(-c2ccnc3nc(N4CCOCC4)nn23)cc1	-9%	-1%	-4%	-11%	i	?
COc1ccc(C(O)c2nc(-c3cccc(C(F)(F)F)c3)cs2)cc1 (configuration not stated)	21µM*	?	-19%	?	i	i
CC(C)Nc1ncnc2c1ncn2[C@H]1CN(Cc2cccnc2)C[C@@H](CO)O1	7%	7%	16%	-1%	i	i
O/N=C(\Cn1ccnc1)c1ccccc1	3%	0%	-1%	-11%	i	i
c1ccc(Oc2ccc(-c3ccnc4nc(N5CCOCC5)nn34)cc2)cc1	15µM*	?	-13%	16µM*	i	?
Cn1c(=O)c2cc(NC(=O)Cc3cccc4ccccc34)ccc2n1-c1ccccc1	16µM*	?	?	21µM*	?	?
O=c1[nH]c(Cc2cccs2)nc2scc(-c3ccc(Cl)cc3)c12	13µM*	6%	6%	-28%	i	i
COc1ccc(-c2cc(C(=O)Nc3nc4ccccc4s3)c3ccccc3n2)cc1OC	15µM*	-26%	-21%	?	i	i
Cc1ccc(-c2cn3cccnc3n2)cc1NC(=O)c1ccc(Br)o1	-19%	?	3%[9.24 µM]	-21%	i	i
C[C@@H](NC(c1ccc(F)cc1)c1ccc2cccnc2c1O)c1ccccc1 (some centres not stated)	nt	nt	nt	nt	?	i
O=C(Nc1c(C(=O)N2CCN(c3ccc(F)cc3)CC2)oc2ccccc12)c1c(F)cccc1F	?	nt	nt	?	i	i
Cc1ccc(C(=O)C=CNNC(=O)c2ccccc2)cc1	?	0%	-1%	?	i	?
Cc1cc(-c2nnc(CSc3nnc(NC(=O)c4ccc(C(C)(C)C)cc4)s3)o2)ccc1[N+](=O)[O-]	?	9%	10%	21µM*	i	i
C=CCC1(CC=C)CCCN1C(=O)c1cc(COc2ccc(C)nc2)on1	2.6µM*	2.9µM*	21µM*	0.92µM*	?	i
Cc1ccccc1CNc1ccc(C(CC(N)=O)NC(=O)c2ccccc2)cc1[N+](=O)[O-] (configuration not stated)	16µM*	-1%	-3%	23µM*	i	i
O=c1cc(CN2CCN(c3ccc(Cl)c(Cl)c3)CC2)c2c(ccc3ccccc32)o1	?	12%	14%	?	i	i
Nc1cccc2[nH]cnc12	-5%	nt	nt	0%	i	i
CCCn1c(CCC(=O)Nc2ccccc2Cc2ccccc2)nc2cc(S(=O)(=O)N3CCOCC3)ccc21	16µM*	-4%[9.24 µM]	-24%	23µM*	i	?
Cc1oc2ccc(O)c(CN(C)Cc3ccccc3)c2c1C(=O)Nc1ccccc1	9.2µM*	nt	nt	8.2µM*	nt	nt
Cc1nc(-c2cccc(NC(=O)Nc3ccc([N+](=O)[O-])cc3)c2)no1	5.2µM*	nt	nt	4.6µM*	?	i
O=C(CSc1nccn1-c1cccc(Cl)c1)Nc1ccc2c(c1)OCO2	?	nt	nt	-25%	nt	nt
SMILES	DT40 TDP1 CPT	HT1080 IDH1KD tx	HT1080NT lethal	DT40 TDP1 no CPT	KB-3-1 cytotox	KB-V1 MDR tox
CCCCCCSc1ccc(-c2nc3ccc(Cl)cn3c2NCCCC)cc1OC	?	3%	1%	?	i	i
OCCNc1nc(NCCC2=CCCCC2)nc(N2CCOCC2)n1	21µM*	-13%	-1%	21µM*	i	i
CCOC(=O)/C(=C\C=C1/Sc2cc(OCC)c(OCC)cc2N1CC)C(C)=O	1.8µM*	10%	0%	2.3µM*	i	?
Cc1csc2nc(COC(=O)CNC(=O)c3ccc(F)cc3)cc(=O)n12	4%	nt	nt	-1%	i	i
COc1cccc(Cn2c(=O)cc(C)c3c(C)nn(-c4ccc(C)cc4)c32)c1	21µM*	nt	nt	18µM*	i	i
O=C1NC[C@@H](CCCCN2CCN(CCc3ccc(O)cc3)C(=O)C2=O)N(CCC2CCCCC2)C1=O	-2%	7%	10%	2%	i	i
CC1(C)CC(=O)C=C(c2ccc(-c3cccc4c3sc3ccccc34)cc2)C1=O	?	-20%	-13%	18µM*	i	i
CC1Cc2nc(SCC(=O)N3CCCCC3)n(C)c(=O)c2S1 (configuration not stated)	-4%	2%	-1%	?	i	?
N#CC(C#N)=C(Nc1ccc(F)cc1)SCc1cccc(F)c1	2.6µM*	?	?	2.6µM*	16µM*	?
COc1ccc(-c2nc3cc(C)ccn3c2NC(=O)c2c(F)cccc2Cl)cc1	-19%	-4%	-2%	-18%	i	i
CC(C)(C)c1cc(OC(=O)C2CCCC2)ccc1O	5.2µM*	?	?	3.7µM*	i	i
Cc1nn(Cc2ccccc2)c2ncccc12	?	-5%	0%	?	i	i
Cc1cc(NC(=O)CSc2n[nH]c(-c3ccc(Cl)cc3Cl)n2)no1	-11%	-4%	-1%	?	i	i
